This note sets out measurements from PubChem BioAssay (EPA / NIEHS).

Active and inactive are the calls of the source. Rule for the calls: active = hit-call score of the fitted dose curve at least 0.9, where 1 is the maximum; inactive = score below 0.9.

Sequence of Hypoxia-inducible factor 1-alpha (Homo sapiens) (Q16665 whole entry, looked up): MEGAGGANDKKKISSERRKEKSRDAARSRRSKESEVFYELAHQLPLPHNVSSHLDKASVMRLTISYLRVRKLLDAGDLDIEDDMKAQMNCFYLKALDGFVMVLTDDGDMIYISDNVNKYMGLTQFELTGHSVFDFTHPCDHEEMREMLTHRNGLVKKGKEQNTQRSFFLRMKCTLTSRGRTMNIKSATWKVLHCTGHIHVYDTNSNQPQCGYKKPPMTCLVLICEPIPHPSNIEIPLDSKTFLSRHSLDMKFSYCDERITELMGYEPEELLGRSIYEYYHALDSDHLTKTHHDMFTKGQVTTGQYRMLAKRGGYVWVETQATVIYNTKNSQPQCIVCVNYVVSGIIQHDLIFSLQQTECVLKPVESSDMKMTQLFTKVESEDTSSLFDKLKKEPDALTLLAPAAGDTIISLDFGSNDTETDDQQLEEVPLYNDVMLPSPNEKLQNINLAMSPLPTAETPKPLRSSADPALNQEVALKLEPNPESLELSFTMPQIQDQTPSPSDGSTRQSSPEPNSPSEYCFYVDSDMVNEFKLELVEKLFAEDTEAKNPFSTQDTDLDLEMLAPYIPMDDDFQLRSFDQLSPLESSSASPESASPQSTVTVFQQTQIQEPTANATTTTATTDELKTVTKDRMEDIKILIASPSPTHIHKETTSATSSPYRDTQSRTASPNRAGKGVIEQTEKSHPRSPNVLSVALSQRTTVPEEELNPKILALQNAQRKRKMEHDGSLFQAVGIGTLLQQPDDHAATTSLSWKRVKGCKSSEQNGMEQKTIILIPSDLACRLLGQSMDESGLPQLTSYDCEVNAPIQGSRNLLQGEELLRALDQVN

The assay deals with Hypoxia-inducible factor 1-alpha (Homo sapiens) (UniProt Q16665). Briefly: ATG_HIF1a_CIS: Attagene CIS-FACTORIAL HepG2 Assay for human Hypoxia Inducible Factor 1 (HIF1A) (AID 2282951). The settings on record: HepG2 Attagene cis-factorial HIF1a reporter transcription; actives raise or lower the signal. The protocol:
ATG_CIS is a cell-based, multiplexed-readout assay that uses HepG2, a human liver cell line, with measurements taken at 24 hours after chemical dosing in a 24-well plate.ATG_HIF1a_CIS is one of 52 assay component(s) measured or calculated from the ATG_CIS assay. It is designed to make measurements of mRNA induction, a form of inducible reporter, as detected with fluorescence intensity signals by Reverse transcription polymerase chain reaction (RT-PCR) and Capillary electrophoresis technology.Data from the assay component ATG_HIF1a_CIS was analyzed into 1 assay endpoint. This assay endpoint, ATG_HIF1a_CIS, was analyzed with bidirectional fitting relative to DMSO as the negative control and baseline of activity. Using a type of inducible reporter, measures of mRNA for gain or loss-of-signal activity can be used to understand the reporter gene at the transcription factor-level as they relate to the gene HIF1A. Furthermore, this assay endpoint can be referred to as a primary readout, because this assay has produced multiple assay endpoints where this one serves a reporter gene function. To generalize the intended target to other relatable targets, this assay endpoint is annotated to the dna binding intended target family, where the subfamily is basic helix-loop-helix protein.
Human liver HepG2 cells are transiently transfected with multiple reporter transcription units (MRTUs) in 6-well plates using FuGene 6 reagent (Roche; 3 ml FuGene/1 mg DNA). The MRTU constructs are regulated by a cis-regulating element (promoter). […] A major difference between the CIS and TRANS system is that in CIS activities of endogenous TFs are measured, whereas the TRANS assay evaluates changes in activities of exogenous, chimeric NR-Gal4 proteins. […] At the end of 24 hour incubation, total RNA was isolated using TriZol reagent (Invitrogen). The isolated RNA is then reverse-transcribed using oligo(dT) primer and Mo-MLV reverse transcriptase (Invitrogen) with DNAse I (Ambion) treatment for 30 min. The one-tenth of the produced cDNA was amplified by PCR using Taq DNA polymerase (Invitrogen) and two reporter sequence-specific primers. The PCR products were fluorescently labeled by primer extension with 6-arboxyfluorescein (6-FAM) 5'-labeled reporter sequence-specific primer (2 min at 95 C, 20 s at 68 C and 10 min at 72 C) and these products were digested with 5U of HpaI (New England Biolabs) for 2h at 37 C. The fragments were purified using Qiaquick PCR columns (Qiagen), analyzed on an ABI 3130xL genetic analyzer (Applied Biosystems) with peak positions identified by using a set of X-rhodamine (ROX)-labeled MapMarker1000 molecular weight standards (BioVentures). The raw capillary electrophoresis data was processed using Attagraph software (Attagene).
Take `C=C(C)C(=O)OCCN(C)C`: the result was inactive.

In the case of `CCC(C)(C)C1CCC(OC)CC1` (stereo not given), the compound was called inactive.

Take `CC/C=C\C#N`: the result was inactive.

As for `Cc1cc(O)c(C)c(C)c1O`, the compound was classed as inactive.

`CC(=O)OCC=C(C)CCC=C(C)CCC=C(C)C`: the call was inactive.

On to `CC(CCO)CC(C)(C)C` (stereo not given), for which the compound was called inactive.

In the case of `CC(C)(C)c1ccc(S)cc1`, the result was inactive.

Turning to `CC(=O)CC(C)(C)C1CCCCC1`, the compound was called inactive.

Consider `CC(C)COC(=O)c1ccccc1`, for which the compound was called inactive.

Take `CCCCCC1CCC(=O)O1` (stereo not given): the compound was called inactive.

For the compound `CC1=C(C=O)C(C)(C)CCC1`, the outcome was inactive.

Consider `CC(C)(C)C1CCC(O)CC1` (stereo not given), for which the call was inactive.

As for `CCC(C)(C)c1cc(O)c(C(C)(C)CC)cc1O`, the AC50 is 10.7 µM (active).

Take `CCCCCC1C(=O)CCC1CC(=O)OC` (stereo not given): the compound was classed as inactive.

In the case of `CCC(C)COC(=O)CC(C)C` (stereo not given), the outcome was inactive.

With `CCCCCCCC1CCCC1=O` (stereo not given), the compound was called inactive.

As to `NC(N)=NC(N)=NCCc1ccccc1`, the compound was called inactive.

`CC12CCC(C1)C(C)(C)C2O` (stereo not given): the result was inactive.

Consider `C=CCCCCCCCCC(=O)OCC`, for which the compound was classed as inactive.

Consider `CC1=CC(O)CC(C)(C)C1` (stereo not given), for which the result was inactive.

For `CCCCCCCOC(C)=O`, the outcome was inactive.

Turning to `CC1=CCC(=C(C)C)CC1`, the call was inactive.

As for `O=C1OCc2ccccc21`, the call was inactive.

Consider `C=COCC1CCC(COC=C)CC1` (stereo not given), for which the outcome was inactive.

As for `C1COCO1`, the result was inactive.

In the case of `CCCCCCCCCCCCCCCCCC(=O)OCCCCCCCCCCCCCC(C)C`, the call was inactive.

For `Cc1cc(N)n(-c2ccccc2)n1`, the call was inactive.

Consider `CC1COC(=O)O1` (stereo not given), for which the call was inactive.

Consider `CCCCCCOC(C)=O`, for which the result was inactive.

Turning to `OC[C@H]1O[C@@H](O[C@H]2[C@H](O)[C@@H](O)[C@H](O)O[C@@H]2CO)[C@H](O)[C@@H](O)[C@H]1O`, the outcome was inactive.

As for `CC(=O)c1ccc2ccccc2c1`, the call was inactive.

Take `C=CC(=O)OCCCCCC`: the outcome was inactive.

Take `CCC(C)(C)C1CCC(=O)CC1`: the outcome was inactive.

Take `COC(=O)C(C)Oc1ccc(Oc2ncc(C(F)(F)F)cc2Cl)cc1` (stereo not given): the compound was classed as inactive.

`CC(=O)CCC(=O)O`: the result was inactive.

On to `CCC=C(C)C=O`, for which the compound was classed as inactive.

On to `CC(=O)CC(=O)N(C)C`, for which the outcome was inactive.

Regarding `CCCCCCCCCCO[C@@H]1O[C@H](CO)[C@@H](O)[C@H](O)[C@H]1O`, the outcome was inactive.

With `c1ccc(Sc2ccccc2)cc1`, the compound was called inactive.

For the compound `O=C(O)c1cc2ccccc2cc1O`, the compound was called inactive.
